High-throughput results (PubChem BioAssay)
Hits are enriched below; roughly 19% of the tested compounds scored in any of these assays.
TDP1 block – qHTS Assay for Inhibitors of Tyrosyl-DNA Phosphodiesterase (TDP1); Potency, µM (highest dose often 130 µM), for the others: top-dose activity change, negative = inhibition, usual class: inhibitors; Tyrosyl-DNA phosphodiesterase 1 (Homo sapiens), Q9NUW8; 0.28% of 350,000 active; recombinant TDP1, AlphaScreen DNA substrate cleavage; note: potency is the fitted concentration of half-maximal effect; nearly all actives have a fitted effect of over 40% in size
Target sequence (Q9NUW8 whole entry, looked up): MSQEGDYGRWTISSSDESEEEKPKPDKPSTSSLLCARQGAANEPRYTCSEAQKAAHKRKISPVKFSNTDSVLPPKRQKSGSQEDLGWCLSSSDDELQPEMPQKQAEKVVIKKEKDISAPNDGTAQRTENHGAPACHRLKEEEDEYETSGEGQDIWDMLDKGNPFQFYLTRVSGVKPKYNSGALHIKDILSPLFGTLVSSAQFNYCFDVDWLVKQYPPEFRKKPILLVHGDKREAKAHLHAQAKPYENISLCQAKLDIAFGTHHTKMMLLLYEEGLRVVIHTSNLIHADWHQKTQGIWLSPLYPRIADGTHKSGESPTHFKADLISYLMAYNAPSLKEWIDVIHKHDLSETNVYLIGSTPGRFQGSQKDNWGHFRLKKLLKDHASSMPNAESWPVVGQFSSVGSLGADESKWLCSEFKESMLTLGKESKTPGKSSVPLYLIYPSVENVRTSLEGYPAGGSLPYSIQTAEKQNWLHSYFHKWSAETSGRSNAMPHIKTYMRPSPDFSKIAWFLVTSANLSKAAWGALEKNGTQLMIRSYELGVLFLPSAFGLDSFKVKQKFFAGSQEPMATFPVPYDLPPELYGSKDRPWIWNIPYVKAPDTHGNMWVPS
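AlphaScreen read-out: signal falls as enzyme removes the 3' tyrosine-FITC from a 5'-biotinylated DNA oligo (15 nM, 5 min, RT). Enzyme was E. coli-made recombinant Tdp1 at 1 nM, exposed to compound for 15 min beforehand; beads 10 ug/ml, 10 min.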
Giardia killer – Small Molecules that selectively kill Giardia lamblia: qHTS; Giardia lamblia trophozoite viability; activity change, % at 7.66 µM, hits read low; 0.15% of 340,000 active; in the data active = activity change below about -80%; inconclusive = between about -30% and that limit;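 note: parasites exposed to compound for two days anaerobically before the ATP read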
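Giardia lamblia trophozoites (100 cells/well) were incubated with compounds for 48 h at 37 deg C under anaerobic conditions. Viability was read as ATP content by one-step luminescence after 15-30 min at room temperature.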
ELG1 repair inh – qHTS screen for small molecules that inhibit ELG1-dependent DNA repair in human embryonic kidney (HEK293T) cells expressing luciferase-tagged ELG1; 2.3% of 330,000 active; Potency, µM (doses to about 46.1 µM), for inactives: top-dose activity change, negative = inhibition, most hits filed as inhibitors; HEK293T ELG1-luciferase reporter, luminescence, 16 h; DNA damage induced by 5-fluorouridine; AID 504467, 2011; note: potency is the fitted concentration of half-maximal effect; nearly all actives have a fitted effect of over 55% in size
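Quantitative HTS, concentration-response format. 2,000 cells/well co-treated with 5-fluorouridine and compound, 16 hr in 5% CO2 at 37 °C; ONE-Glo luminescence read after 30 min.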
DT40 TDP1 CPT – qHTS for Inhibitors of human tyrosyl-DNA phosphodiesterase 1 (TDP1): qHTS in cells in presence of CPT; chicken DT40 Tdp1-/-;hTDP1 cells + 20 nM CPT, ATP luminescence, 48 h; AID 686979, 2013; 12% of 420,000 active; Potency, µM (titrated, usually from 46.2 µM), inactives show at the highest dose activity change, negative = growth inhibition, actives largely listed as inhibitors; note: potency is the fitted concentration of half-maximal effect; nearly all actives have a fitted effect of over 55% in size
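Chicken DT40 Tdp1-/- cells complemented with human TDP1, 400 cells/well, exposed to compounds plus 20 nM camptothecin for at least 48 h at 37 C; viability read as ATP content by CellTiter-Glo luminescence.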
IL1B secr inh – qHTS for Inhibitors of Inflammasome Signaling: IL-1-beta AlphaLISA Primary Screen; 4.7% of 360,000 active; activity change, % at 57.5 µM; THP-1 LPS/ATP IL-1B secretion, AlphaLISA, 16 h; hits give low values; in the data active = activity change below about -50%; inconclusive = mostly about -30% to -49%
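THP-1 cells pretreated 1 hr with compounds (up to 57.5 uM final), then stimulated with LPS (250 ng/mL final) plus ATP (1.25 mM final); secreted IL-1B measured by AlphaLISA after 16 hr, decreased signal indicating inhibition.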
TDP1 cell noCPT – qHTS for Inhibitors of human tyrosyl-DNA phosphodiesterase 1 (TDP1): qHTS in cells in absence of CPT. AID 686978, 2013. DT40 Tdp1-/- hTDP1 cells, no CPT, ATP luminescence, 48 h. Potency, µM (top dose mostly 46.2 µM), without a hit: at the top dose activity change, negative = growth inhibition, hits mostly inhibitors. 15% of 420,000 active; note: potency is the fitted concentration of half-maximal effect; nearly all actives have a fitted effect of over 55% in size
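Chicken DT40 Tdp1-/- cells stably complemented with human TDP1 were seeded at 400 cells/well with DMSO in place of 20 nM camptothecin. After compound pinning, cells grew at least 48 hr at 37 °C; viability read by CellTiter-Glo luminescence.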
* = called active by the depositor; i = inactive; ? = inconclusive; / = no result shown; [ ] = another dose, or the depositor's remark. Unless noted, calls come from the whole dose curve; as a rule, active = well fitted curve in the direction sought with a large enough effect; inconclusive = small, poorly fitted or top-dose-only effect, or another doubt; inactive = no such curve, though single readings can be large; an effect the other way counts as inactive or inconclusive. % is set by controls: 0 for no effect and ±100 for the full control effect.

SMILES	TDP1 block	Giardia killer	ELG1 repair inh	DT40 TDP1 CPT	IL1B secr inh	TDP1 cell noCPT
COCCn1c(N2CCN(c3ccc(OC)cc3)CC2)nc2c1c(=O)n(C)c(=O)n2C	6%	-3	18µM*	?	0	?
CC(=O)N1CCCc2cc(S(=O)(=O)N3CCCC(C(=O)NCc4ccc(C)cc4)C3)ccc21 (stereo unspecified)	4%	6	-13%	18µM*	82	23µM*
O=C(CSc1nnc(-c2ccccc2)n1Cc1ccco1)Nc1ccc2c(c1)OCCO2	7%	-12	?	-23%	?	?
CCOC(=O)C(C(=O)OCC)c1cc(Br)c2noc3c2c1C(=O)c1ccccc1-3	2%	-22	?	3.7µM*	-89*	2.6µM*
Clc1ccc(-c2noc(CN3CCN(c4ccccc4)CC3)n2)cc1	8%	-16	0%	-16%	17	?
Cn1nc(C(=O)NCC(c2cccs2)N2CCOCC2)c2ccccc2c1=O (stereo unspecified)	1%	-19	-24%	26µM*	37	16µM*
Cc1ccc(S(=O)(=O)Nc2ccc3c(c2)CCC3)cc1C	0%	-18	-3%	-4%	15	-6%
CN(C)c1ccc(-c2ccc3ncnc(N(C)Cc4ccco4)c3c2)cc1	/	/	/	4.1µM*	/	2.6µM*
O=C(N/N=C/c1ccc2c(c1)OCO2)c1ccc2ccccc2n1	-13%	13	?	-7%	0	-23%
O=C(Nc1cc(S(=O)(=O)N2CCCCC2)ccc1Cl)c1ccccc1NS(=O)(=O)c1ccc(F)cc1	4%	0	4.1µM*	5.2µM*	-22	2.6µM*
Cc1ccc2c(cnn2C(=O)CCC(=O)N2CCCCC2C)c1 (stereo unspecified)	/	-3	19%	1%	15	3%
COc1ccc(NC(=O)C2CCCN(S(=O)(=O)c3ccc(F)cc3)C2)cc1 (stereo unspecified)	2%	/	/	15µM*	/	15µM*
Cc1ccc2c(c1)C1(C)C(C(C)(C)N2C=O)C1(Cl)Cl (stereo unspecified)	/	12	-9%	-23%	-6	10µM*
COc1ccc2c(c1)N(C)/C(=C1/SC(=NCc3ccccc3)N(c3ccccc3)C1=O)S2	0%	-15	-1%	-22%	1	?
Cc1ccc2c(c1)-c1c(cnc3cc(-c4ccc(F)cc4)nn13)CO2	3%	/	/	-23%	/	-22%
O=C(c1nc2ccccn2c1CN1CCC(Cc2ccccc2)CC1)N1CCCC1	3%	15	13%	?	-6	23µM*
Cc1nn(C)c(C)c1N1C(=O)c2cccc3c(Br)ccc(c23)C1=O	5%	-12	?	18µM*	-96*	21µM*
CC(C)Oc1ccc(CNC(=O)c2cnc3sc(N4CCCC4)nn3c2=O)cc1	1%	/	/	-23%	/	-29%
O=C(N/N=C1/C[C@@H](O)[C@@H](O)[C@@H]2[C@@H]3C(=O)N(Cc4ccccc4)C(=O)[C@H]3CC[C@H]12)OCc1ccccc1	8%[21 µM]	/	/	/	/	/
Cc1nn(-c2ccccc2)c(C)c1C(=O)NCCc1ccccc1	/	29	?	-8%	-26	-12%
Cn1c(=O)c2c(nc(N3CCN(c4ccc([N+](=O)[O-])cc4)CC3)n2C)n(C)c1=O	5%	-1	?	-20%	-5	18µM*
CCOCCn1c(CN2CCN(CC)CC2)nc2c1c(=O)n(C)c(=O)n2C	5%	22	16%	-23%	-18	-1%
CC(C)(C)c1ccc(C(=O)Nc2nc3nc(-c4ccccc4)cc(=O)n3[nH]2)cc1	-7%	/	/	-10%	/	-2%
N=C1SCC(=O)N1c1ncc(Cc2cccc(Cl)c2)s1	8%	17	?	?	-103*	?
O=C(COc1ccc(Cl)cc1Cl)Nc1ccccn1	-7%	-101*	?	-19%	-22	-6%
SMILES	TDP1 block	Giardia killer	ELG1 repair inh	DT40 TDP1 CPT	IL1B secr inh	TDP1 cell noCPT
O=C(OCc1nnc(-c2ccccc2)o1)c1ccc(Cl)cc1	5%	-4	4%	-10%	-14	8%
Clc1ccc(-c2nc3ccc(Br)cn3c2Cc2ccccc2)cc1	/	/	/	23µM*	18	21µM*
COCCNc1nc(Oc2ccc(C(N)=O)cc2)c2sccc2n1	/	/	/	?	-20	?
CCC(C)NC(=O)c1sc2ncccc2c1-n1c(C)ccc1C (stereo unspecified)	4%	/	/	21µM*	/	26µM*
Cc1nc(CCNC(=O)C2CCC(=O)N(Cc3cccc(F)c3)C2)sc1C (stereo unspecified)	-2%	1	0%	1%	9	20%
COc1ccc2cc(-c3cc(C(=O)OCC(=O)Nc4c(C)n(C)n(-c5ccccc5)c4=O)c4ccccc4n3)ccc2c1	8%	-94*	?	13µM*	0	10µM*
Cc1ccc(NC(=O)COC(=O)C2CC3CCCC(C2)C3=O)c([N+](=O)[O-])c1 (stereo unspecified)	2%	-15	0%	-2%	2	6%
COc1cccc2c3c(c(C)nc12)CCN3c1ccccc1	3%	5	6%	?	-93*	15µM*
CC(C)CCN1C(=O)c2ccc(C(=O)NCc3ccccn3)cc2C1=O	0%[0.505 µM]	0	4%	5%	0	-2%
Cc1ccc(Cl)c(NC(=O)COC(=O)c2ccccc2C(=O)c2ccc(Cl)c([N+](=O)[O-])c2)c1Cl	2%	-1	18µM*	-103%	-105*	10µM*
Cc1ccc2nc3c(cc(C#N)c(=O)n3-c3nnc(SCc4ccccc4Cl)s3)c(=O)n2c1	0%	/	/	-10%	/	-7%
COc1ccc(-c2ccc(NS(=O)(=O)c3ccccc3Cl)cc2)nn1	5%	/	/	21µM*	/	18µM*
CCCCCCCCN1C(=O)[C@H](CC(=O)NCc2cccc3ccccc23)C[C@@]2(C(=O)OCC)CCCC=C12	/	/	/	?	-17	16µM*
O=C(Nc1nnc(-c2cccs2)o1)c1cccc(F)c1	/	-26	/	4.6µM*	65	7.3µM*
C[C@H](CO)N1C[C@H](C)[C@H](CN(C)C(=O)Nc2ccc(F)cc2)OCc2ccccc2-c2c(n(C)c3ccccc23)C1=O	/	/	/	15µM*	26	13µM*
Cc1ccc(CN2CCC(C3(c4ccccn4)NC(=O)N(CC4CCCO4)C3=O)CC2)cc1C (stereo unspecified)	/	/	/	9%	/	-17%
